In PubChem BioAssay AID686979 (National Center for Advancing Translational Sciences (NCATS), 2013):
Among all 420,000 compounds or so, about 50,000 (12%) were called active. Inconclusive results (about 26%) are left out. For the sample, actives were picked, then their nearest neighbours and some compounds at random. Values without a mark were called inactive. Calls follow the shape of the dose curve; as a rule, active = well fitted inhibition curve with a large enough effect; inconclusive = small, poorly fitted or top-dose-only effect; inactive = flat fitted curve, though single readings scatter.

Assay: qHTS for Inhibitors of human tyrosyl-DNA phosphodiesterase 1 (TDP1): qHTS in cells in presence of CPT; also: nearly all actives have a fitted effect of over 55% in size
Conditions: chicken DT40 Tdp1-/-;hTDP1 cells + 20 nM CPT, ATP luminescence, 48 h; series mostly up to 46.2 µM; activity change, negative = growth inhibition: at the top concentration
From the text: Human tyrosyl-DNA phosphodiesterase 1 (TDP1) is a novel repair gene, and we propose to use it as a new target for anticancer drug development. TDP1 is not an essential protein, but under treatment with topoisomerase I poison (camptothecin: CPT), TDP1 works as a critical factor for cell survival. To directly identify novel TDP1 inhibitors active in a cellular environment, we have knocked-out the Tdp1 gene in chicken DT40 cells (Tdp1-/-) and generated a complemented counterpart cells that contains a stable transfection of the human TDP1 gene (Tdp1-/-;hTDP1 cells). For the primary screen, Tdp1-/-;hTDP1 cells will be exposed to small molecules in the presence or absence of CPT, and their growth kinetics will be evaluated after 48 hours by measuring ATP activity. […] The hit compounds will then be evaluated in the presence or absence of CPT using Tdp1-/- cells. […] In tertiary assays, biochemical gel-based assays will be used to assess whether the hit compounds specifically target TDP1. To this end, we have screened this cell line against the MLSMR in two primary screens. In one screen we add CPT and in the other we screen in the absence of CPT; this AID represents the screen where CPT was present. NIH Chemical Genomics Center [NCGC] NIH Molecular Libraries Probe Centers Network [MLPCN] MLPCN Grant: MH095538 Assay Submitter (PI): Yves Pommier, NCI
DT40-hTDP1 cells with 20 nM Camptothecin (add 20 microL of 1 mM CPT stock in 1 L of cell culture medium) were dispensed at 400 cells/5microL/well in tissue culture treated 1536-well white wall/solid bottom assay plates (Greiner Bio-One North America, NC, U.S.A.) using a Multidrop Combi 8 channel dispenser (Thermo Fisher, Waltham, MA, USA). 23 nL compounds and controls were transferred using the pin tool (Kalypsys, San Diego, CA, USA) to the assay plates. The assay plates were then incubated at 37 masculineC for a minimum 48 hr. Three microL of Cell Titer Glo solution was added to the plates and incubated at RT in dark for 30 min. Luminescence was read using ViewLux (Perkin Elmer) with 1 sec exposure slow speed, high gain and 2x binning.
% is scaled to controls: 0 for no effect and ±100 for the full control effect; potency is read from the fitted curve at half-maximal effect.

| SMILES | activity change, negative = growth inhibition [%] | Potency |
| --- | --- | --- |
| O=C(/C=C/[C@H]1O[C@@H](n2ccc(=O)[nH]c2=O)[C@H](O)[C@@H]1O)NCc1ccccn1 | 2.63 |  |
| O=C(Nc1ccc(Cl)c(Cl)c1)N1CC=C(c2ccccc2)CC1 |  | 23.1 µM (active) |
| C[n+]1cccc(C(=O)O)c1 | -7.01 |  |
| COc1ccc(-n2cc(CNC3CCOCC3)c(-c3cccc(F)c3)n2)cc1 |  | 20.6 µM (active) |
| CS(=O)(=O)N(CC(=O)Nc1ccc(F)cc1)C1CCCCC1 | 1.39 |  |
| O=C(CSc1nc(=O)n(Cc2cccnc2)c2c1CCC2)Nc1ccc(F)cc1F | -2.59 |  |
| COc1cc(C2/C(=C(\O)c3ccc4c(c3)CC(C)O4)C(=O)C(=O)N2Cc2ccco2)ccc1O (stereo not drawn) | 8.24 |  |
| Cc1ccc(C(=O)Nc2ncccc2C)cc1S(=O)(=O)N1CCOCC1 | 0.269 |  |
| CN(C)c1ccc(/C=C/C(=O)c2ccc(C(C)(C)C)cc2)cc1[N+](=O)[O-] |  | 23.1 µM (active) |
| Cc1ccc(C(=O)N/N=C/c2cccc3ccccc23)cn1 | 14.6 |  |
| Nc1ccc2nn(-c3ccc(Cl)cc3)nc2c1 |  | 6.51 µM (active) |
| COc1ccccc1-c1cnn2c(N3CCOCC3)cc(C)nc12 | 10.4 |  |
| N#CCc1c(C#N)c(N)nc(N2CCCC2)c1C#N | 15.6 |  |
| CC[C@@H]1CC2=C(C(=O)OC(C)(C)O2)[C@@H](CC)O1 | -8.36 |  |
| CCN(CC)CCN1C(=O)C(=O)/C(=C(/O)c2ccc(OC)c(OC)c2)C1c1ccccn1 (stereo not drawn) | 0.331 |  |
| COc1cccc(C2C(C(=O)Nc3ccc(C)cc3C)=C(C)Nc3c(C(=O)Nc4ccccc4)cnn32)c1 (stereo not drawn) | -11.3 |  |
| NC(=O)c1nsc(C(=O)N(CCCN2CCOCC2)C(C(=O)NC2CCCCC2)c2ccc(Cl)cc2)c1N (stereo not drawn) | 2.27 |  |

| SMILES | activity change, negative = growth inhibition [%] | Potency |
| --- | --- | --- |
| CN1CCN(Cc2nc3cc(NC(=O)COc4ccc([N+](=O)[O-])cc4)ccc3n2C)CC1 | -0.469 |  |
| CCCCNCCS(=O)(=O)NCc1ccccc1 | -3.55 |  |
| COc1cccc(OC)c1CN(C)C(=O)c1cnccc1C(F)(F)F | 6.45 |  |
| COc1ccccc1C(=O)NCCC(=O)NN1C(=O)NC2(CCCCC2)C1=O | 0.64 |  |
| O=c1cc(O)c(-c2cccc(C(F)(F)F)c2)c(Cl)[nH]1 | -0.16 |  |
| O=C(O)CCCCC(=O)O | -0.525 |  |
| CC(C)c1nc(CNC(=O)CC2C(=O)NCCN2Cc2cccc(F)c2F)cs1 (stereo not drawn) | -8.63 |  |
| O=C1c2cccc3c([N+](=O)[O-])ccc(c23)C(=O)N1CC1CCCO1 (stereo not drawn) |  | 6.51 µM (active) |
| CC(C)CC(NS(=O)(=O)c1ccc2c(c1)oc(=O)n2C)C(=O)NCc1ccccc1Cl (stereo not drawn) | 8.64 |  |
| CCOC(=O)Cc1csc(NC(=O)COc2ccc3c(C)cc(=O)oc3c2)n1 | -16.1 |  |
| CCCCCNC(=O)C1c2ccccc2Oc2ccccc21 | -6.61 |  |
| CCOC(=O)COc1ccc(Cl)cc1C1NC(=O)NC(C)=C1C(C)=O (stereo not drawn) | -12 |  |
| CC1CCCCN1C(=O)CCS(=O)(=O)Cc1ccccc1 (stereo not drawn) | -3.67 |  |
| CC1(C)CC(=O)C=C(N2CCOCC2)C1 | 13.7 |  |
| C/C(=N\NS(=O)(=O)c1ccc(Cl)cc1)c1ccc(NC(=O)c2ccco2)cc1 | -3.84 |  |
| COc1ccc(-c2ccc(C(=O)NC(C)C)c3occc23)c(C)c1 |  | 14.6 µM (active) |
